For five compounds, composite z-score and z-score results are on record in PubChem BioAssay.

The structures appear in SMILES notation. The source made the active and inactive calls. Unless noted, how the calls were made is not given here.

Experiment [1] is described as follows: compounds binding Alexa647 anti-His antibody – biochemical, small-molecule microarray, 635 nm fluorescence, artefact control for SMM control protein annotation, primary screen (AID 1128).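 Further: score merges feature fluorescence with signal-to-noise for each printed compound spot.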 As to conditions: higher = more signal.
The test system of experiment [2] is Human papillomavirus type 1a E7 protein (residues 1-88). Kind of experiment: HPV1a E7 small-molecule binders, primary screen, biochemical, small-molecule microarray, residues 1-88, 635 nm (AID 1129). As to conditions: small-molecule microarray binding, fluorescence 635 nm; higher = more signal.
Experiment [3] deals with Focal adhesion kinase 1 (Homo sapiens) (UniProt Q05397). In words: PTK2 protein binding on printed compound slides – biochemical, small-molecule microarray, 635/667 nm fluorescence, BSA, DTT, primary screen (AID 1130).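 Further: composite of spot emission at 667 nm and signal to noise over triplicate slides.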 As to conditions: 635 nm fluorescence, higher = more signal.
Experiment [4] deals with Fibrinogen (Alexa647-labelled). In words: Alexa647-fibrinogen binding to printed small molecules – biochemical, small-molecule microarray, 635/667 nm fluorescence, artefact control for SMM control-protein annotation, profiling panel (AID 1131).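 Further: z-score merges 667 nm fluorescence with per-spot signal-to-noise over triplicate slides.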 To be noted: fibrinogen-A647 binding fluorescence, higher = more signal.
Experiment [5] deals with Follistatin (Homo sapiens) (UniProt P19883). In words: FST protein binding to printed compounds – biochemical, small-molecule microarray, 635/667 nm fluorescence, primary screen (AID 1132). To be noted: 635 nm fluorescence, higher = more signal.
Experiment [6] concerns the target Fibroblast growth factor 2 (Homo sapiens) (UniProt P09038). In words: basic fibroblast growth factor binding to printed compounds – biochemical, small-molecule microarray, 635/667 nm fluorescence, primary screen (AID 1133). To be noted: FGF2, fluorescence 635/667, higher = more signal.
Experiment [7] is described as follows: JC-1 mitochondrial potential readout, lung cancer cells – cell-based, A549, JC-1 fluorescence, basal, 24 h, 100 nL, profiling panel (AID 1138).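 Further: A549 lung adenocarcinoma cells under basal conditions with no added stimulus; test concentration not given here.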 To be noted: higher = more signal.
A further experiment deals with Lefty1. In words: Lefty1 protein binding to printed compounds – biochemical, small-molecule microarray, 635/667 nm fluorescence, primary screen (AID 1139). As to conditions: fluorescence 635/667, higher = more signal.
The subject of experiment [8] is wheat germ agglutinin (Triticum aestivum), Alexa647-labelled. In words: Alexa647-WGA lectin binding to printed small molecules – biochemical, small-molecule microarray, 635/667 nm fluorescence, artefact control for SMM control-protein annotation, profiling panel (AID 1140).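 Further: score merges 667 nm feature emission with signal to noise over triplicate slides.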 To be noted: WGA-A647 binding, 635 nm fluorescence, higher = more signal.
For experiment [9], the target named is Luciferin 4-monooxygenase (Photinus pyralis) (UniProt P08659). In words: inhibition of purified Photinus pyralis luciferase – biochemical, luminescence, purified enzyme, 2006 set, primary screen (AID 1141).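 Further: cell-free assay with purified firefly luciferase at 100 ng per well in PBS; test concentration not given here.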 To be noted: purified firefly luciferase, SteadyGlo luminescence, 30 min; higher = more signal, called active from +8 up or from −8 down.
Experiment [10] concerns Wnt5a (protein binding on small-molecule microarray). Kind of experiment: small molecules binding Wnt5a protein – biophysical, small-molecule microarray, 635/667 nm fluorescence, primary screen (AID 1142).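 Further: fluorescence read at 667 nm with signal to noise per printed feature.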 As to conditions: 635 nm fluorescence, higher = more signal.
The nature of experiment [11]: ATP-based viability of Huh7 replicon cells – cell-based, CellTiter-Glo luminescence, basal, 48 h, cytotoxicity control for HCV replication inhibitor project, primary screen (AID 1143).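 Further: Huh7 hepatoma cells carrying a hepatitis C replication reporter with no stimulus; test concentration not given here.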 To be noted: higher = more signal, called active from +8 up or from −8 down.
A short description of experiment [12]: Pseudomonas biofilm growth suppression – PAO1 strain, BacTiter-Glo luminescence, LB-PBS, primary screen (AID 1144). As to conditions: P. aeruginosa PAO1 biofilm, 12 h, higher = more signal.
A short description of experiment [13]: basal CRE-LacZ reporter activity in PC12 – cell-based, unstimulated, primary screen (AID 1145). As to conditions: no forskolin, luminescence, 4.5 h, higher = more signal, called active from +8 up or from −8 down.
Experiment [14] is described as follows: forskolin-driven CRE-LacZ activity in PC12 – cell-based, CRE-LacZ reporter, forskolin-stimulated, primary screen (AID 1146).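 Further: PC12 cells with 6xCRE LacZ reporter stimulated by forskolin 10 µM; beta-galactosidase reporter signal reflecting CREB driven transcription.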 As to conditions: luminescence, 4.5 h, higher = more signal, called active from +8 up or from −8 down.
In experiment [15] the target is Streptavidin (Streptomyces avidinii) (UniProt P22629). In words: compounds binding control protein streptavidin – biophysical, small-molecule microarray, 635/667 nm fluorescence, artefact control for SMM compound annotation, primary screen (AID 1147).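 Further: signal reflects streptavidin binding to arrayed compounds as a control protein.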 As to conditions: higher = more signal.
A short description of experiment [16]: probe aInhba binding on compound microarray – biochemical, small-molecule microarray, 635/667 nm fluorescence, primary screen (AID 1148).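 Further: score merges 667nm spot fluorescence with signal-to-noise for antibody binding to printed compounds.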 To be noted: higher = more signal.
The target of experiment [17] is Torsin-1A (Homo sapiens) (UniProt O14656). In words: TOR1A wild-type binding on microarray – cell lysate, small-molecule microarray, lysate, 635/667 nm, primary screen (AID 1149). As to conditions: COS7 hTOR1A-WT lysate, 635 nm fluorescence, higher = more signal.
For experiment [18] the target is unchanged. In words: torsin A mutant lysate binding on microarrays – cell lysate, small-molecule microarray, COS7 lysate, 635/667 nm fluorescence, primary screen (AID 1150).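 Further: score pools 667 nm emission and signal to noise measuring lysate protein binding.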 As to conditions: COS7 hTOR1A mutant lysate, 635 nm fluorescence, higher = more signal.
For experiment [19], the system named is Sonic hedgehog protein (Shh). Kind of experiment: Sonic hedgehog microarray binding compounds – biochemical, small-molecule microarray, 635/667 nm fluorescence, primary screen (AID 1151).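 Further: Shh protein binding to compounds spotted on small-molecule microarray slides; score combines spot fluorescence intensity with signal-to-noise across triplicate slides.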 As to conditions: 635 nm fluorescence, higher = more signal.

Sequence of Streptavidin (Streptomyces avidinii) (P22629 whole entry, looked up): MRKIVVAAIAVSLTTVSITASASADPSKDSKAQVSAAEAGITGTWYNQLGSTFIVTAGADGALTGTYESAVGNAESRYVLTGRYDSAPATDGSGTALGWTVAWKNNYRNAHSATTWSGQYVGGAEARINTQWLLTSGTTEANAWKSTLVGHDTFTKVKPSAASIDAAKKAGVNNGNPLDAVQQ
Sequence of Fibroblast growth factor 2 (Homo sapiens) (P09038 whole entry, looked up): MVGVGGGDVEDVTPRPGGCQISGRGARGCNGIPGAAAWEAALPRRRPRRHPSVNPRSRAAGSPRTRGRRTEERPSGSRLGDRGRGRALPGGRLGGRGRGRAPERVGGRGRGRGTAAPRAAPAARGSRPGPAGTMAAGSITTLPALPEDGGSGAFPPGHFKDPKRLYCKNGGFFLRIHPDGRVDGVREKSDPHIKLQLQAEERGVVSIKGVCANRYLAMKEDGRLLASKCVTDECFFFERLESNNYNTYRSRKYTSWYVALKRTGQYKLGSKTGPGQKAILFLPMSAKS
Sequence of Torsin-1A (Homo sapiens) (O14656 whole entry, looked up): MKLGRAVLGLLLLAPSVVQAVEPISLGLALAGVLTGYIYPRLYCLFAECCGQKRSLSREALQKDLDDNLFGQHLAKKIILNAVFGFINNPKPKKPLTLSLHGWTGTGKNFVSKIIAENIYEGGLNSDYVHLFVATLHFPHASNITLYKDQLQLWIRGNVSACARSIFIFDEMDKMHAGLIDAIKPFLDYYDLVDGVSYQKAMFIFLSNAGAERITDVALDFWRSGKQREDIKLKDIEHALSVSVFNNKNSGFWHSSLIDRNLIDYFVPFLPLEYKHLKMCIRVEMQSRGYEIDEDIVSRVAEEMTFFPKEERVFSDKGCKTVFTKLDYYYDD
Sequence of Focal adhesion kinase 1 (Homo sapiens) (Q05397 whole entry, looked up): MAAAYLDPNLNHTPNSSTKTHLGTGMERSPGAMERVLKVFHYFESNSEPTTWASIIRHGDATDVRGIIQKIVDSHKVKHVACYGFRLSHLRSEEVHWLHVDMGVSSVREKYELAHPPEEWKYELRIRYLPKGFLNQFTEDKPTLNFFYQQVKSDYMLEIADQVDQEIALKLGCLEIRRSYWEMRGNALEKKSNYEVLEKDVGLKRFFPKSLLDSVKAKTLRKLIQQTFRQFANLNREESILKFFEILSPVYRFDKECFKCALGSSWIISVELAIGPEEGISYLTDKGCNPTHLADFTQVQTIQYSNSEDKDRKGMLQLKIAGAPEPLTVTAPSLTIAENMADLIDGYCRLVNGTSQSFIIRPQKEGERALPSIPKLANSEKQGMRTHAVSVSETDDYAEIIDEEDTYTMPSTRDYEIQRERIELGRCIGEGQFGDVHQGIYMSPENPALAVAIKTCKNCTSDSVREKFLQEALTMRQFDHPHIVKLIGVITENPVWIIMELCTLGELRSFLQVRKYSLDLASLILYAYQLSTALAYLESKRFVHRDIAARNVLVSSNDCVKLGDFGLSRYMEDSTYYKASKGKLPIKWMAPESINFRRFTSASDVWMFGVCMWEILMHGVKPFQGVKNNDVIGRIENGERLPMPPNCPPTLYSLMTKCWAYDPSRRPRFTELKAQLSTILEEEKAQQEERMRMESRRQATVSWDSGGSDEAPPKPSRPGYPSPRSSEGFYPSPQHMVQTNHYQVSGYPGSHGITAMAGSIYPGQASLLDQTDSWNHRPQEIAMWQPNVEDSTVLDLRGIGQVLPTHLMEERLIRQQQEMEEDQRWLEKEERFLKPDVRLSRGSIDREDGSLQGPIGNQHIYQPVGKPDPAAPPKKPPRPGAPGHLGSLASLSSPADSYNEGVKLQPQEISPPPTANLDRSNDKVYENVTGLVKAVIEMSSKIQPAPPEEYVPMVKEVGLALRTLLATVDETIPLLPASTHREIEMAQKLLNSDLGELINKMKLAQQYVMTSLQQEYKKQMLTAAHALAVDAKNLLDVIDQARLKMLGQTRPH
Sequence of Follistatin (Homo sapiens) (P19883 whole entry, looked up): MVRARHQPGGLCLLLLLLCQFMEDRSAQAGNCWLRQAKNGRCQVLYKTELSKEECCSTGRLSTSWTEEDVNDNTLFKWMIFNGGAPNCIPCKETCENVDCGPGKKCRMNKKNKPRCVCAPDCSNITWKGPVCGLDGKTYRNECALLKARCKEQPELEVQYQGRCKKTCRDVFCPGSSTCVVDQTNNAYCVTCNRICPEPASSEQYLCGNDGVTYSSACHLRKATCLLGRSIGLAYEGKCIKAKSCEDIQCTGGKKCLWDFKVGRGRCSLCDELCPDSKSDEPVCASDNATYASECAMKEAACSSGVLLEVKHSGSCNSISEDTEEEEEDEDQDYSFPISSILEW
Sequence of Luciferin 4-monooxygenase (Photinus pyralis) (P08659 whole entry, looked up): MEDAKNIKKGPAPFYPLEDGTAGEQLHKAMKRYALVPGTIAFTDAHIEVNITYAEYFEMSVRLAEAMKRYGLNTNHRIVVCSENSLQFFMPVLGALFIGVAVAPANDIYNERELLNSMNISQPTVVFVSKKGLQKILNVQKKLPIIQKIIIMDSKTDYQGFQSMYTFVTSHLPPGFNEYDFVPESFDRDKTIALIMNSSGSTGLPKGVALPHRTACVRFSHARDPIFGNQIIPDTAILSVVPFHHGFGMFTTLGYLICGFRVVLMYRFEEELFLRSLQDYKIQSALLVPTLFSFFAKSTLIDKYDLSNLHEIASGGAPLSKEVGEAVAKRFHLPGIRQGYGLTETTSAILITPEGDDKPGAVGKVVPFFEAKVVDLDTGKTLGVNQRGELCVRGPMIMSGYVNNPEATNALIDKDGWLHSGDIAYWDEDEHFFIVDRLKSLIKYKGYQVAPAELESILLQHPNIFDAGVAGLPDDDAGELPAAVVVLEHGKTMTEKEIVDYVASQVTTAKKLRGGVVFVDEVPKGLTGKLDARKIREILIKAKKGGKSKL

Consider `COc1cc2c(cc1O)C(c1ccc(CN3CCCC3)cc1)N(Cc1cccc(OC(F)(F)F)c1)CC2` (stereo not given), for which the composite z-score was 1.67 in experiment [1]; 0.879 in experiment [2]; -0.425 in [3]; 0.406 in experiment [4]; 1.22 in experiment [5]; 0.476 in experiment [6]. Also, the composite z-score is 0.242 in the experiment on Lefty1; 0.625 in experiment [8]; -0.0324 in [10]; 0.0307 in experiment [15]; -0.15 in [16]; 0.47 in the experiment with Torsin-1A (Homo sapiens) [17]. Also, the composite z-score came out at 1.13 in the experiment with Torsin-1A (Homo sapiens) [18] and 0.345 in experiment [19]. Moreover, the z-score in experiment [7] is -2.01; in experiment [9], -1.37 (inactive); in experiment [11], -5.42 (inactive); in experiment [12], 1.15 (inactive); in [13], 0.0924 (inactive); in experiment [14], 0.248 (inactive).
Take `C=CCC(OC(C)=O)[C@@H]1[C@@H](N(Cc2cc3ccccc3o2)C(=O)Cc2ccc(OC)cc2)c2cc(OCCCO)ccc2N1C(=O)Cc1ccc(OC)cc1` (stereo not given in full): the composite z-score is 0.69 in [1]; -0.406 in experiment [2]; 0.517 in experiment [3]; 0.712 in experiment [4]; 0.726 in [5]; 0.171 in experiment [6]. For the same compound, the composite z-score in the experiment on Lefty1 was -0.0035; in [8], 0.67; in experiment [10] it was -0.0737; in experiment [15], -0.213; in [16] it was 0.168; with Torsin-1A (Homo sapiens) [17], 0.29. Further, the results for the composite z-score (with Torsin-1A (Homo sapiens) [18]; in experiment [19]) were 0.34 and 0.551, respectively. The z-score in experiment [7] was -0.411; in experiment [9] it was 0.244 (inactive); in [11] it was -1.17 (inactive); in experiment [12] it was 0.0258 (inactive); in [13], 0.469 (inactive); in experiment [14], -0.0385 (inactive).
For the compound `COCCOC(=O)N1C(=O)[C@@]2(c3cc(C#CC4=CCCCC4)ccc31)[C@H](c1ccc(OCCO)cc1)N1[C@H](c3ccccc3)[C@H](c3ccccc3)OC(=O)[C@H]1[C@@H]2C(=O)N1CCCCCCC1`, the composite z-score in experiment [1] is 1.11; in experiment [2], 0.929; in experiment [3] it was 0.267; in [4], 0.818; in experiment [5], 1.41; in experiment [6] it was 1.42. The composite z-score is 1.21 with Lefty1; 0.743 in experiment [8]; 0.266 in [10]; 0.945 in [15]; 1.05 in experiment [16]; 0.984 in the experiment with Torsin-1A (Homo sapiens) [17]. Moreover, the composite z-score with Torsin-1A (Homo sapiens) [18] is 0.84; in [19] it was 1.91. Also, the z-score in experiment [7] is -0.744; in experiment [9], -2.78 (inactive); in experiment [11] it was -4.59 (inactive); in experiment [12], -1.17 (inactive); in [13], -0.698 (inactive); in [14] it was -1.13 (inactive).
Turning to `N#Cc1ccc(C(O)C2C=CC3C(=O)NC(=O)C3N2Nc2ccccn2)cc1` (stereo not given), the composite z-score was 0.782 in experiment [1]; 0.615 in experiment [2]; -0.205 in experiment [3]; 0.861 in experiment [4]; 0.286 in experiment [5]; -0.126 in [6]. Also, the composite z-score in the experiment with Lefty1 was -0.157; in experiment [8], 0.144; in experiment [10] it was -0.0926; in experiment [15], 0.126; in experiment [16] it was -0.0427; with Torsin-1A (Homo sapiens) [17] it was 0.166. Also, the composite z-score was 0.241 with Torsin-1A (Homo sapiens) [18] and -0.301 in [19]. Besides, the z-score is 1.36 in experiment [7]; -1.25 (inactive) in [9]; -0.0103 (inactive) in [11]; -1.11 (inactive) in experiment [12]; 0.243 (inactive) in [13]; -0.345 (inactive) in [14].
Take `C=CC[C@@]1(C(=O)N(C)C)N=C(c2ccc(OCCCO)cc2)O[C@@H]1c1ccccc1`: the composite z-score in [1] amounted to 2.63; in experiment [2], 1.24; in experiment [3] it was 0.356; in experiment [4], 0.3; in [5], 0.0236; in experiment [6] it was 0.298. The composite z-score is -0.68 in the experiment with Lefty1; 1.02 in experiment [8]; 0.919 in [10]; -0.232 in experiment [15]; 0.496 in [16]; 0.986 with Torsin-1A (Homo sapiens) [17]. Further, the composite z-score in the experiment with Torsin-1A (Homo sapiens) [18] is 0.571; in [19], -0.0763. In addition, the z-score is -0.324 in [7]; 0.213 (inactive) in experiment [9]; -1.45 (inactive) in experiment [11]; 0.442 (inactive) in experiment [12]; 0.652 (inactive) in [13]; 0.535 (inactive) in experiment [14].
